Compounds without any hit were thinned out: in the full panel of roughly 83,000, 20% have a hit.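 Activity criterion: percent growth below 10, measured after cells in 96-well plates were exposed to a single compound concentration for 48 hours.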 Unmarked numbers belong to inactive results. Calls of active or inactive are those of the source.
What follows are compounds tested on SNB-19 CNS (assay: NCI-60 one-dose screen, 48 h (100 = growth as untreated, 0 = no growth, -100 = all killed)). Conditions: 10 µM unless noted.

| SMILES | growth |
| --- | --- |
| O=C(NC(=S)Nc1cccc(NC(=S)NC(=O)c2ccccc2)c1)c1ccccc1 | 50.9% |
| COc1cc(C(=O)Nc2ccc(-c3nc4ccccc4[nH]3)cc2)cc(OC)c1OC | 53.8% |
| CN(C)c1ccc(N=Cc2ccc(N3CCOCC3)cc2)cc1 | 90.9% |
| Cc1ccc(C)c(-c2csc(Nc3ccc(C)c(C)c3)n2)c1 | 84% |
| COc1ccc(-c2nsc3c2NC(=O)CC3c2ccsc2)cc1 (centres undefined) | 50% |
| O=C(NCCCN1CCC(N2CCCCC2)CC1)C1=Cc2cc(Br)ccc2OC1 | 58.8% |
| CN1CCN(Cc2ccc(C(=O)Nc3cncc(C#Cc4cnc5cccnn45)c3)cc2C(F)(F)F)CC1 | 95% |
| Cc1ccccc1CNC(=O)C1CN(c2ccc(Cl)cc2)N(c2ccc(Cl)cc2)C1=O (centres undefined) | 89.5% |
| Cc1sc2ncn(CC(=O)Nc3ccc(S(N)(=O)=O)cc3)c(=O)c2c1C | 98.5% |
| Fc1cccc(COc2ccc(Nc3ncnc4onc(-c5ccccc5)c34)cc2)c1 | 21% |
| Clc1ncccc1Nc1ccc2nnc(-c3ccncc3)n2n1 | 102% |
| CCc1ccc(CNCC(O)c2ccccc2)cc1 (centres undefined) | 79.7% |
| COc1ccc2oc(=O)cc(Cn3cc(Cn4cnc5c4c(=O)n(C)c(=O)n5C)nn3)c2c1 | 99.5% |
| COc1ccc(N(C)c2nc(N)nc3sc4c(c23)CCCC4)cc1 | 23.8% |
| O=C(NCc1ccccc1)C1CN(c2ccc(Cl)cc2)N(c2ccc(Cl)cc2)C1=O (centres undefined) | 84.9% |
| COc1ccc(C2NCCc3c2[nH]c2ccccc32)cc1CN1CCN(c2ccc(F)cc2)CC1 (centres undefined) | 77.9% |
| CNCCNc1nc2ccccc2c2c(=O)c3cccc(OC)c3sc12 | 42% |
| COc1cc(/C=C/C(=O)c2ccc(Cl)cc2)cc(CN2CCCCC2)c1O | 85.4% |
| COc1ccc(-n2c(C(O)c3ccccc3)nn(CN3CCOCC3)c2=S)cc1 (centres undefined) | 92.7% |
| O=C(c1nc2ccccc2[nH]1)C1C(c2cccc([N+](=O)[O-])c2)C2CC3CCCCC3N2[C@@]12C(=O)Nc1cc(Cl)ccc12 (some centres undefined) | 39.1% |

| SMILES | growth |
| --- | --- |
| NC(CCl)=NCCC[C@H](N)C(=O)O | 97.3% |
| CCOC(=O)c1ccc2[nH]c(-c3ccccc3)cc(=O)c2c1 | 94.9% |
| COc1ccc(-c2nsc3c2NC(=O)CC3c2cccc(OC)c2)cc1 (centres undefined) | 70.3% |
| CCN(CC)CCCNc1ccnc2cc3ccccc3cc12 | 71.3% |
| Cn1cc([C@@H]2Nc3ccc4[nH]ncc4c3[C@H]3[C@H]4CCC(C4)[C@H]32)c(C(F)(F)F)n1 | 50.7% |
| CCOC(=O)C1(C(=O)OCC)N=C(c2ccccc2)C=C1c1ccccc1 | 95.4% |
| COc1ccccc1N1C(=N)S/C(=C\c2ccc(OCc3ccccc3F)cc2)C1=O | 90.9% |
| O=C(c1ccccc1)N(CCc1ccc(Cl)cc1)C(=S)N(C(=O)c1ccccc1)c1ccccc1 | 109% |
| COc1ccc(Nc2cc(C)nc(NCc3ccccc3)n2)cc1 | 57.1% |
| COc1ccc(C(=O)C2CC2c2ccc(Cl)cc2)cc1 (centres undefined) | 117% |
| CCOC(=O)c1c2c(c(C)n1Cc1ccc(OC)cc1)-c1oncc1CC2 | 81.8% |
| Cc1ccc2cc3c(N)c4c(C)ccc(C)c4nc3nc2c1 | 80.2% |
| O=C1Nc2ccccc2/C1=C/c1ccc[nH]1 | 90.3% |
| COc1ccc(Cn2cc(Cn3c(=O)c(-c4nc5ccccc5[nH]4)cc4ccccc43)nn2)c(OC)c1OC | 22.8% |
| CCOc1cc2c(cc1OCC)C(c1cc(C)c(O)c(C)c1)NCC2 (centres undefined) | 101% |
| C=C(C)CCC(C)N1CCC(N2CCC(C(=O)NCCc3ccccc3)CC2)CC1 (centres undefined) | 102% |
| COc1ccc(/C=C2\SC(=Nc3ccccc3)NC2=O)cc1 | -50% (active) |
| CN1C(=O)N(C)C2(c3ccccc3)OC(=S)NC12c1ccccc1 (centres undefined) | 98.4% |
| O=NN(Cc1cccnc1)C(=O)NC1CCCCC1 | 102% |
